Results taken from the supplement of paper PMC12282887.
± gives the standard deviation of the averaged measurements.

Experiments:
Assay in all cases: promoter activity interaction Z-score (Lux/OD deviation from empty-vector control); higher = stronger promoter induction by the compound
[1] = tested on: E. coli BW25113 acrABp lux reporter
Summary of the method: (§1)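 Reporter strains of E. coli BW25113 grew at 37°C in 40 µl LB Lennox in 384-well plates. Readings of OD600 and luminescence were taken every 30 min over 12 h, integrated over 0–8 h (wild type) or 1–9 h (deletion strains), and wells below 10% of the median growth value were excluded. Scores are Z-transformed residuals of growth-normalised luminescence from a fit against a control.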

[2] = tested on: E. coli BW25113 marRABp lux reporter
Summary of the method: as §1

[3] = tested on: E. coli BW25113 micFp lux reporter
Summary of the method: as §1

[4] = tested on: E. coli BW25113 ompFp lux reporter
Summary of the method: as §1

[5] = tested on: E. coli BW25113 robp lux reporter
Summary of the method: as §1

[6] = tested on: E. coli BW25113 soxSp lux reporter
Summary of the method: as §1

[7] = tested on: E. coli BW25113 tolCp lux reporter
Summary of the method: as §1

[8] = 0.011 µg/ml, genetic background: wild type
[9] = 0.011 µg/ml, genetic background: ΔmarA
[10] = 0.011 µg/ml, genetic background: Δrob
[11] = 0.011 µg/ml, genetic background: ΔsoxS
[12] = 0.022 µg/ml, genetic background: wild type
[13] = 0.022 µg/ml, genetic background: ΔmarA
[14] = 0.022 µg/ml, genetic background: Δrob
[15] = 0.022 µg/ml, genetic background: ΔsoxS
[16] = 0.044 µg/ml, genetic background: wild type
[17] = 0.044 µg/ml, genetic background: ΔmarA
[18] = 0.044 µg/ml, genetic background: Δrob
[19] = 0.044 µg/ml, genetic background: ΔsoxS

C[C@@H](O)[C@H]1C(=O)N2C(C(=O)O)=C(S[C@@H]3CN[C@H](C(=O)N(C)C)C3)[C@H](C)[C@H]12 [Meropenem]
promoter activity interaction Z-score [1, 8]: -0.325 ± 0.13
promoter activity interaction Z-score [1, 9]: -0.25 ± 1.2
promoter activity interaction Z-score [1, 10]: -0.499 ± 0.11
promoter activity interaction Z-score [1, 11]: -0.443 ± 0.38
promoter activity interaction Z-score [1, 12]: -0.443 ± 0.2
promoter activity interaction Z-score [1, 13]: 0.239 ± 0.72
promoter activity interaction Z-score [1, 14]: -0.429 ± 0.27
promoter activity interaction Z-score [1, 15]: -0.714 ± 0.56
promoter activity interaction Z-score [1, 16]: -0.272 ± 0.31
promoter activity interaction Z-score [1, 17]: -0.463 ± 0.48
promoter activity interaction Z-score [1, 18]: -0.0657
promoter activity interaction Z-score [1, 19]: -1.05 ± 0.84
promoter activity interaction Z-score [2, 8]: -0.451 ± 0.26
promoter activity interaction Z-score [2, 9]: -0.532 ± 0.041
promoter activity interaction Z-score [2, 10]: -0.399 ± 0.031
promoter activity interaction Z-score [2, 11]: -0.178 ± 0.1
promoter activity interaction Z-score [2, 12]: -0.13 ± 0.065
promoter activity interaction Z-score [2, 13]: -0.4 ± 0.097
promoter activity interaction Z-score [2, 14]: -0.114 ± 0.41
promoter activity interaction Z-score [2, 15]: 0.18 ± 0.22
promoter activity interaction Z-score [2, 16]: 0.785
promoter activity interaction Z-score [2, 17]: -0.754
promoter activity interaction Z-score [2, 18]: 1
promoter activity interaction Z-score [2, 19]: -0.0187
promoter activity interaction Z-score [3, 8]: -0.112 ± 0.01
promoter activity interaction Z-score [3, 9]: 0.0252 ± 0.018
promoter activity interaction Z-score [3, 10]: -0.116 ± 0.077
promoter activity interaction Z-score [3, 11]: -0.229 ± 0.14
promoter activity interaction Z-score [3, 12]: 0.415 ± 0.16
promoter activity interaction Z-score [3, 13]: -0.0395 ± 0.041
promoter activity interaction Z-score [3, 14]: 0.325 ± 0.09
promoter activity interaction Z-score [3, 15]: 0.0746 ± 0.14
promoter activity interaction Z-score [3, 16]: -0.67 ± 0.27
promoter activity interaction Z-score [3, 17]: -0.111 ± 0.099
promoter activity interaction Z-score [3, 18]: -0.153 ± 0.23
promoter activity interaction Z-score [3, 19]: 0.149 ± 0.13
promoter activity interaction Z-score [4, 8]: -0.54 ± 0.28
promoter activity interaction Z-score [4, 9]: -0.583 ± 0.092
promoter activity interaction Z-score [4, 10]: -0.754 ± 0.17
promoter activity interaction Z-score [4, 11]: -0.418 ± 0.015
promoter activity interaction Z-score [4, 12]: -0.588 ± 0.17
promoter activity interaction Z-score [4, 13]: -0.0893 ± 0.4
promoter activity interaction Z-score [4, 14]: -0.761 ± 1
promoter activity interaction Z-score [4, 15]: 0.398 ± 0.68
promoter activity interaction Z-score [4, 16]: -2.42 ± 0.71
promoter activity interaction Z-score [4, 17]: -1.11 ± 1.2
promoter activity interaction Z-score [4, 18]: -3.33
promoter activity interaction Z-score [4, 19]: -0.548 ± 0.013
promoter activity interaction Z-score [5, 8]: 0.101 ± 0.27
promoter activity interaction Z-score [5, 9]: -0.585 ± 0.075
promoter activity interaction Z-score [5, 10]: -0.128 ± 0.22
promoter activity interaction Z-score [5, 11]: -0.321 ± 0.77
promoter activity interaction Z-score [5, 12]: -0.965 ± 0.67
promoter activity interaction Z-score [5, 13]: 0.101 ± 0.13
promoter activity interaction Z-score [5, 14]: -0.78 ± 0.081
promoter activity interaction Z-score [5, 15]: 0.872 ± 0.96
promoter activity interaction Z-score [5, 16]: -1.9
promoter activity interaction Z-score [5, 17]: -1.13 ± 0.46
promoter activity interaction Z-score [5, 18]: -2.08 ± 0.078
promoter activity interaction Z-score [5, 19]: -1.54 ± 0.12
promoter activity interaction Z-score [6, 8]: -0.0716 ± 0.075
promoter activity interaction Z-score [6, 9]: -0.0983 ± 0.033
promoter activity interaction Z-score [6, 10]: -0.37 ± 0.018
promoter activity interaction Z-score [6, 11]: 0.00722 ± 0.14
promoter activity interaction Z-score [6, 12]: -0.334 ± 0.51
promoter activity interaction Z-score [6, 13]: -0.124 ± 0.17
promoter activity interaction Z-score [6, 14]: -0.218 ± 0.073
promoter activity interaction Z-score [6, 15]: 0.588 ± 0.26
promoter activity interaction Z-score [6, 17]: -1.21
promoter activity interaction Z-score [6, 18]: -0.982 ± 0.23
promoter activity interaction Z-score [6, 19]: 0.387 ± 0.062
promoter activity interaction Z-score [7, 8]: -0.834 ± 0.2
promoter activity interaction Z-score [7, 9]: -1.09 ± 0.39
promoter activity interaction Z-score [7, 10]: -0.937 ± 0.21
promoter activity interaction Z-score [7, 11]: -0.582 ± 0.57
promoter activity interaction Z-score [7, 12]: -0.873 ± 0.14
promoter activity interaction Z-score [7, 13]: -0.075 ± 1
promoter activity interaction Z-score [7, 14]: -1.42 ± 0.33
promoter activity interaction Z-score [7, 15]: -0.223 ± 0.39
promoter activity interaction Z-score [7, 16]: -1.14
promoter activity interaction Z-score [7, 17]: -0.703
promoter activity interaction Z-score [7, 18]: -1.44 ± 0.34
promoter activity interaction Z-score [7, 19]: 0.705
